Results as given in the supplement of paper PMC6555819.

System: RARa:RXR (NR concentration 270 nM, RXRa partner concentration 90 nM)
Test: PBM binding z-score (relative to random genomic background probes); higher = stronger binding; sequences stand for … in GC…GCGATTGACAGCGTAGAATGAAGG
Method in brief: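 For binding z-scores, the reference was random background probes on custom Agilent 4×180K protein-binding microarrays. These arrays were incubated 1 h with ligand-free nuclear receptor dimers in PBS pH 7.4, 2% milk, 0.02% Triton X-100, 1 mM DTT, 0.2 mg/mL BSA and 0.4 mg/ml salmon testes DNA. Fluorescence was scanned after antibody detection of each partner (one per run) and regression-normalized.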

Question: How did the PBM binding z-score turn out when ATCTCTAGGTAAGACACAGTTCAGTGAAGAACGC was run?
Answer: Its PBM binding z-score is 0.786.

Question: CCGACTGGGGCAAGGTTACGATAACGCACAGCCA was tested. Which PBM binding z-score did it give?
Answer: The PBM binding z-score was 0.767.

Question: Which PBM binding z-score does the source give for AATACAGGGTCACTAGTCCAGAGTAGGTACGAAT here?
Answer: Its PBM binding z-score is 3.7.

Question: With ACTTACTGGTCAACGAGGTTATAGCACGCGTATA as the sequence, how does the PBM binding z-score read?
Answer: The PBM binding z-score was 2.03.

Question: How did the PBM binding z-score turn out when TAGCCTAGGTCATTCAGCGGCCAGTATAGAAAGC was run?
Answer: Its PBM binding z-score is 3.02.

Question: Which PBM binding z-score does the source give for CCTACTGGGCCATCAGGTCATTCATATCAACGTT here?
Answer: Its PBM binding z-score is 1.96.

Question: For CCTACTGGCCCATTCAGAGGTCATTGATCATATG, which PBM binding z-score is on record?
Answer: Its PBM binding z-score is 4.14.

Question: With GCTTGTAGTTCAAGGTTAAGAAAGACTAAGCTAA as the sequence, how does the PBM binding z-score read?
Answer: The PBM binding z-score was 1.74.

Question: How did the PBM binding z-score turn out when TCTAGTTGGTCACTGAGGTCACACACGACGGGTA was run?
Answer: Its PBM binding z-score is 5.06.

Question: With ACTGACGGGTCAACGAGGTTATAGCACGCGTATA as the sequence, how does the PBM binding z-score read?
Answer: The PBM binding z-score was 4.36.

Question: With ATCTCTAGGTAAGACGCAGTTCAGTGAAGAACGC as the sequence, how does the PBM binding z-score read?
Answer: The PBM binding z-score was -0.309.

Question: Which PBM binding z-score does the source give for GGAATGAGGGCAAAGTTGATAGCATCTGTCGACG here?
Answer: The PBM binding z-score was 1.95.

Question: Which PBM binding z-score does the source give for CGTCCAAGGTCAAGGTCAGTAAAAGAGACTCGAA here?
Answer: The PBM binding z-score was 5.

Question: With TCTATTAGTTGATTAGGGCTACCGAAACAGCGGA as the sequence, how does the PBM binding z-score read?
Answer: The PBM binding z-score was 0.22.

Question: For TCTAGTTGGTCAAAGATCACACACTCGAAATGCG, which PBM binding z-score is on record?
Answer: Its PBM binding z-score is 1.77.

Question: For AGTCAGAGTTCAGGACGAGGTAACGTAAAGCACG, which PBM binding z-score is on record?
Answer: The PBM binding z-score was 2.67.

Question: Which PBM binding z-score does the source give for CGAACTAGGTCACGGACAGTGAATCTCCGCACGC here?
Answer: Its PBM binding z-score is 3.61.

Question: For TCATATAGGTAAAAGCTAGGTGAAAGTCCGATCT, which PBM binding z-score is on record?
Answer: The PBM binding z-score was 1.01.

Question: Which PBM binding z-score does the source give for TCGAGTAGGTAACCAATGGGGCATTCAGCTTTCT here?
Answer: The PBM binding z-score was -0.292.

Question: With TCGAGTAGGTTAGCAATGGGGCATTCAGCTTTCT as the sequence, how does the PBM binding z-score read?
Answer: The PBM binding z-score was -0.123.

Question: For ATGTCTAGGTAACCAAGTTCAGTGAATGCCGAAC, which PBM binding z-score is on record?
Answer: Its PBM binding z-score is 0.884.

Question: With TCTATTAGTTGAAGGGCAAGCGACGAGTCCGTTT as the sequence, how does the PBM binding z-score read?
Answer: The PBM binding z-score was 0.478.
